Inconclusive results are not listed. Activity calls are given as the source filed them. The call rests on the fitted dose curve; in most records, active means well fitted inhibition curve with a large enough effect; inconclusive means small, poorly fitted or top-dose-only effect; inactive means flat fitted curve, though single readings scatter.
Key:
[1] = system: CRL-7250; test: Cytotoxic Profiling of Annotated Libraries Using Quantitative High-Throughput Screening (AID 1296008); conditions: Five cell lines viability, CellTiter-Glo ATP luminescence, 48-72 h; max response: active compounds read low; on max response: on the % scale 0 is the no-effect control and ±100 the full control effect
Method in brief: (§1)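 Cytotoxicity was measured as CellTiter-Glo ATP luminescence, read after 10 min at room temperature. Compound treatment of the cells lasted 48 or 72 hr at 37 degrees Celsius in a qHTS format.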

[2] = system: HaCat; test: as above; conditions: Five cell lines viability, CellTiter-Glo ATP luminescence, 48-72 h; max response: active compounds read low
Method in brief: as §1

[3] = system: KB-3-1; test: as above; conditions: Five cell lines viability, CellTiter-Glo ATP luminescence, 48-72 h; max response: active compounds read low
Method in brief: as §1

[4] = system: NIH3T3; test: as above; conditions: Five cell lines viability, CellTiter-Glo ATP luminescence, 48-72 h; max response: active compounds read low
Method in brief: as §1

[5] = system: HACAT; test: qHTS assay to identify novel small-molecules to repurpose for Merkel cell carcinoma treatment (AID 1296009); conditions: MCC and control cell lines, CellTiter-Glo viability, 72 h; at 44.8 µM (top of the series) unless noted
Method in brief: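 72 hr, 37 degree celsius; NPC 8-pt / MIPE 11-pt dose response; compound pinned in DMSO; CellTiter-Glo, 10 min RT, luminescence; normalized to no-cell and DMSO controls.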

Measured: max response
Further: nearly all actives have a fitted effect of over 60% in size.

COC(=O)C[C@H]1C(C)(C)[C@H](OC(=O)c2ccccc2)C2CC3=C4CC(=O)O[C@@H](c5ccoc5)[C@]4(C)CCC3[C@@]1(C)C2=O (stereo not given in full)
inactive: [1] -6.86% | [2] | [3] 0.65% | [4] 0.65% | [5] inactive [at 17.4 µM]

CC1=C2C[C@@]3(C)C(CCC[C@@H]3C)C(O)C2OC1=O (stereo not given in full)
inactive: [1] 2.27% | [2] | [3] 5.15% | [4] | [5]

CN1CCN(c2ccc(-c3cccc(CN4CCOCC4)c3)cc2NC(=O)c2c[nH]c(=O)cc2C(F)(F)F)CC1
inactive: [1] -6.65% | [2] | [3] | [4] -7.39% | [5]

C=C1CCC2C(C)(C)CCCC2(C)C1CC/C(C)=C\CO (stereo not given)
inactive: [1] 3.55% | [2] | [3] 1.75% | [4] | [5]

O=C(c1ccc(OC(F)F)c(C#Cc2ccccn2)c1)N1Cc2cccnc2C1
inactive: [1] 4.31% | [2] | [3] -1.9% | [4] 3.1% | [5]

C[C@@H](NC(=O)c1ccc(C#Cc2cccc(F)c2)cn1)C(C)(C)O
inactive: [1] -12.8% | [2] | [3] 7% | [4] 2.74% | [5]

C=C(CCC1C(C)(O)CCC2C(C)(C)C(O)CCC12C)C(O)CO (stereo not given)
inactive: [1] -26.3% | [2] | [3] -9.88% | [4] -4.7% | [5]

Source: PubChem BioAssay (NCATS)
